Results on 40 compounds are retold here after PubChem BioAssay (NCI).

SMILES strings stand for the structures. This is part of a sample that, as a whole, favours compounds with a hit. Of some 83,000 tested, about 20% had one in any assay.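 A percent growth of 40 corresponds to 60% growth inhibition; 0 means no net growth; -100 means all cells died. Active threshold: below 10.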 Activity calls are given as the source filed them.

In the first assay the test system is HCT-15 colon. Nature of the assay: NCI-60 one-dose screen, 48 h (100 = growth as untreated, 0 = no growth, -100 = all killed). Conditions: 10 µM unless noted.
As to `CC/C(=C(/c1ccc(Cl)cc1)c1ccc(OCCN2CCCC2)cc1)c1ccc(OC)cc1`, the growth is 28.1% (inactive).
Consider `c1cc2[nH]ncc2cc1-c1nc2ccc3[nH]ncc3c2c2c1CCCC2`, for which the growth is 7.1% (active).
Turning to `O=C(/C=C/c1ccc(Cl)cc1)c1cccc(Nc2nc(Nc3ccccc3)nc(Nc3ccccc3)n2)c1`, the growth is 83.9% (inactive).
Same read-out and setting: then `N#Cc1nc(-c2ccccc2)oc1S(=O)(=O)N1CCOCC1`, with -15.4% (active).
Still for that read-out and setting: the result for `O=C1Nc2ccccc2/C1=C\c1nc(-c2ccccc2)n2ccccc12` reads 80.2% (inactive).
Consider `O=C(COc1ccc(-c2nc3ccccc3[nH]2)cc1)N=Nc1c(O)[nH]c2ccc(Cl)cc12`, for which the growth was 93% (inactive).
Take `COc1ccc(NC(=O)c2sc3nc(C)c(C(=O)/C=C/c4cccc(OC)c4)cc3c2N)cc1`: the growth is -12.8% (active).
Same read-out and setting: then `COc1cnc2c(c1)C(=O)c1c-2n(CCCNCCO)c(=O)c2ccncc12`, with 23.1% (inactive); and `O=C(Nc1nc2ccc(F)cc2s1)c1cccnc1Nc1ccc(Cl)cc1`, with 29% (inactive).
Still for that read-out and setting: the result for `N#CC1C=CN(CC(N)=O)c2ccc3cccnc3c21` (stereo not given) reads 96.2% (inactive).
Still for that read-out and setting: the result for `COc1ccc(-c2nc3c(c(-c4ccccc4)nn3-c3ccccc3)c(-c3ccc(N4CCN(C)CC4)cc3)c2C#N)cc1` reads 56.2% (inactive); that for `Cn1c(=O)c2[nH]c(N/N=C/c3ccccc3Br)nc2n(C)c1=O`, 100% (inactive); that for `O=C(Nc1ccc(NC(=O)c2cc(=O)[nH]c3ccccc23)cc1)Nc1cccc(C(F)(F)F)c1`, 95.3% (inactive).
`O=C1C(Cl)=C(Oc2ccccc2)C(=O)c2ccccc21`: the growth is 70.5% (inactive).
Same read-out and setting: the result for `CC(C)OC(=O)c1ccc2[nH]c(O)c(C(=Nc3ccc(N(C)C(=O)CN4CCN(C)CC4)cc3)c3ccccc3)c2c1` reads -14.4% (active); that for `O=C1C(Cl)=C(Nc2ccc(O)cc2)C(=O)N1Cc1ccc(Cl)cc1`, 19.7% (inactive).
`COc1cc(OC)c2sc(-c3ccc(-n4cncc4-c4ccc(OC)c(OC)c4)cc3)nc2c1`: the growth is 17.8% (inactive).
Same read-out and setting: then `CCN(CC)C(=S)SC(SC(=S)N(CC)CC)C(=O)c1nnn(-c2ccc([N+](=O)[O-])cc2)c1C`, with 99% (inactive); and `COc1cccc(CNc2ncnc3c2ncn3C2OC(CO)C(O)C2O)c1O` (stereo not given), with 4.06% (active); and `CC(C)c1ccc(COCc2cc(CN3CCCC3)c(O)c3ncccc23)cc1`, with -35.5% (active).
The same measure, in the same setting: then `O=C(NCc1ccccc1)Nc1ccccc1CNc1nc(Nc2ccc(OCCN3CCCC3)cc2)ncc1Cl`, with 56.6% (inactive).
The same measure, in the same setting: the result for `Cc1ccc(-n2c(=S)[nH]c3sc4c(c3c2=O)CCC(=O)C4)cc1` reads 25% (inactive); that for `Oc1c(Cl)cc(Cl)cc1/C=N/Nc1nnc(N/N=C/c2cc(Cl)cc(Cl)c2O)c2ccccc12`, 20.6% (inactive).
For `CCCCCCC1(C)NCCO1` (stereo not given), the growth is 103% (inactive).
Regarding `Clc1ccc2c(c1)N(c1ncnc3ccc(-c4cnc5[nH]ncc5c4)cc13)CC2`, the growth was 25% (inactive).
Regarding `COC(=O)c1cc(-c2ccc(S(C)(=O)=O)cc2)[nH]c1N/N=C/c1c(Cl)cccc1Cl`, the growth was 26.2% (inactive).
Still for that read-out and setting: then `C=CCn1c(SCC(=O)Nc2ccc(C(=O)/C=C/c3ccc(Cl)cc3)cc2)nnc1-c1cc(-c2ccc(S(N)(=O)=O)cc2)nc2ccccc12`, with 96.5% (inactive); and `Cc1cc2c(O)c(-c3cc(Cl)ccc3Cl)c3sc(=O)oc3c2cc1C`, with 74.5% (inactive).
Turning to `CC(=O)N(N=Nc1ccccc1)c1cccc2ccccc12`, the growth was 17.1% (inactive).
In the case of `Cc1ccc(-c2nc3nc(-c4ccc(F)cc4)nc(N4CCNCC4)c3o2)cc1`, the growth was -80% (active).
As for `O=c1oc2ccc([N+](=O)[O-])cc2cc1Br`, the growth is 100% (inactive).
The same measure, in the same setting: the result for `COc1ccc2nc(NC(=O)CSc3nnc4n3S(=O)(=O)c3ccccc3N4C)sc2c1` reads 101% (inactive).
Same read-out and setting: then `Cc1ccc(-c2nn(-c3ccccc3)cc2C=C2C(=O)ON=C2C(C)C)cc1`, with 63% (inactive); and `Cc1cccc(N2CCN(CC(O)COc3ccc(Cl)cc3)CC2)c1` (stereo not given), with 97.4% (inactive).
Same read-out and setting: then `Cc1nc2c(=O)[nH]c(SCC(=O)Nc3cccc(F)c3)nc2[nH]c1=O`, with 102% (inactive); and `CN(C)c1ccc(/C=C/C(=O)c2ccc(-n3cc(CN4CCN(c5cc6c(cc5F)c(=O)c(C(=O)O)cn6C5CC5)CC4)nn3)cc2)cc1`, with 63.4% (inactive).
For `COc1cc2c(c(OC)c1OC)-c1ccc(OC)c(=O)cc1[C@@H](NC(=O)CCl)CC2`, the growth is 7.81% (active).
Turning to `O=C(Nc1cccnc1Nc1ccc(F)cc1)c1cn(Cc2cccc(Oc3ccccc3)c2)nn1`, the growth was 43.4% (inactive).
Still for that read-out and setting: then `COc1ccc(-c2ccc3cnc4sc(-c5ccc(OC)cc5)nc4c3n2)cc1`, with 97.6% (inactive); and `CN1CCN(c2ccc(NC(=O)c3cncnc3Nc3ccc(OCc4ccccn4)c(Cl)c3)cc2)CC1`, with -44.4% (active).

Another assay deals with HT29 colon. The description is as above. Conditions: 10 µM unless noted.
Consider `CC/C(=C(/c1ccc(Cl)cc1)c1ccc(OCCN2CCCC2)cc1)c1ccc(OC)cc1`, for which the growth is 13.7% (inactive).
Same read-out and setting: then `c1cc2[nH]ncc2cc1-c1nc2ccc3[nH]ncc3c2c2c1CCCC2`, with 4.84% (active); and `O=C(/C=C/c1ccc(Cl)cc1)c1cccc(Nc2nc(Nc3ccccc3)nc(Nc3ccccc3)n2)c1`, with 99.1% (inactive).
For `N#Cc1nc(-c2ccccc2)oc1S(=O)(=O)N1CCOCC1`, the growth is 99.5% (inactive).
Still for that read-out and setting: then `O=C1Nc2ccccc2/C1=C\c1nc(-c2ccccc2)n2ccccc12`, with 91.6% (inactive).
Same read-out and setting: then `O=C(COc1ccc(-c2nc3ccccc3[nH]2)cc1)N=Nc1c(O)[nH]c2ccc(Cl)cc12`, with 41.2% (inactive); and `COc1ccc(NC(=O)c2sc3nc(C)c(C(=O)/C=C/c4cccc(OC)c4)cc3c2N)cc1`, with 1.21% (active); and `COc1cnc2c(c1)C(=O)c1c-2n(CCCNCCO)c(=O)c2ccncc12`, with 3.25% (active).
On the same count and under the same terms, then `O=C(Nc1nc2ccc(F)cc2s1)c1cccnc1Nc1ccc(Cl)cc1`, with 30.1% (inactive); and `N#CC1C=CN(CC(N)=O)c2ccc3cccnc3c21` (stereo not given), with 88.3% (inactive).
Take `COc1ccc(-c2nc3c(c(-c4ccccc4)nn3-c3ccccc3)c(-c3ccc(N4CCN(C)CC4)cc3)c2C#N)cc1`: the growth was 80.5% (inactive).
On the same count and under the same terms, the result for `Cn1c(=O)c2[nH]c(N/N=C/c3ccccc3Br)nc2n(C)c1=O` reads 106% (inactive); that for `O=C(Nc1ccc(NC(=O)c2cc(=O)[nH]c3ccccc23)cc1)Nc1cccc(C(F)(F)F)c1`, 67.8% (inactive).
On the same count and under the same terms, the result for `O=C1C(Cl)=C(Oc2ccccc2)C(=O)c2ccccc21` reads 94.1% (inactive); that for `CC(C)OC(=O)c1ccc2[nH]c(O)c(C(=Nc3ccc(N(C)C(=O)CN4CCN(C)CC4)cc3)c3ccccc3)c2c1`, -48.1% (active).
On the same count and under the same terms, the result for `O=C1C(Cl)=C(Nc2ccc(O)cc2)C(=O)N1Cc1ccc(Cl)cc1` reads 11% (inactive); that for `COc1cc(OC)c2sc(-c3ccc(-n4cncc4-c4ccc(OC)c(OC)c4)cc3)nc2c1`, 35.1% (inactive).
On to `CCN(CC)C(=S)SC(SC(=S)N(CC)CC)C(=O)c1nnn(-c2ccc([N+](=O)[O-])cc2)c1C`, for which the growth was 87.3% (inactive).
On the same count and under the same terms, then `COc1cccc(CNc2ncnc3c2ncn3C2OC(CO)C(O)C2O)c1O` (stereo not given), with 26.5% (inactive); and `CC(C)c1ccc(COCc2cc(CN3CCCC3)c(O)c3ncccc23)cc1`, with 30.5% (inactive); and `O=C(NCc1ccccc1)Nc1ccccc1CNc1nc(Nc2ccc(OCCN3CCCC3)cc2)ncc1Cl`, with 68.4% (inactive).
On the same count and under the same terms, then `Cc1ccc(-n2c(=S)[nH]c3sc4c(c3c2=O)CCC(=O)C4)cc1`, with 55.9% (inactive); and `Oc1c(Cl)cc(Cl)cc1/C=N/Nc1nnc(N/N=C/c2cc(Cl)cc(Cl)c2O)c2ccccc12`, with 23.7% (inactive); and `CCCCCCC1(C)NCCO1` (stereo not given), with 106% (inactive).
Same read-out and setting: then `Clc1ccc2c(c1)N(c1ncnc3ccc(-c4cnc5[nH]ncc5c4)cc13)CC2`, with 19.3% (inactive); and `COC(=O)c1cc(-c2ccc(S(C)(=O)=O)cc2)[nH]c1N/N=C/c1c(Cl)cccc1Cl`, with 14.5% (inactive).
For `C=CCn1c(SCC(=O)Nc2ccc(C(=O)/C=C/c3ccc(Cl)cc3)cc2)nnc1-c1cc(-c2ccc(S(N)(=O)=O)cc2)nc2ccccc12`, the growth was 97.4% (inactive).
As to `Cc1cc2c(O)c(-c3cc(Cl)ccc3Cl)c3sc(=O)oc3c2cc1C`, the growth is 103% (inactive).
The same measure, in the same setting: the result for `CC(=O)N(N=Nc1ccccc1)c1cccc2ccccc12` reads 35.2% (inactive).
On the same count and under the same terms, the result for `Cc1ccc(-c2nc3nc(-c4ccc(F)cc4)nc(N4CCNCC4)c3o2)cc1` reads -78.1% (active); that for `O=c1oc2ccc([N+](=O)[O-])cc2cc1Br`, 102% (inactive); that for `COc1ccc2nc(NC(=O)CSc3nnc4n3S(=O)(=O)c3ccccc3N4C)sc2c1`, 114% (inactive).
Regarding `Cc1ccc(-c2nn(-c3ccccc3)cc2C=C2C(=O)ON=C2C(C)C)cc1`, the growth was 44.5% (inactive).
For `Cc1cccc(N2CCN(CC(O)COc3ccc(Cl)cc3)CC2)c1` (stereo not given), the growth is 114% (inactive).
On the same count and under the same terms, then `Cc1nc2c(=O)[nH]c(SCC(=O)Nc3cccc(F)c3)nc2[nH]c1=O`, with 107% (inactive).
Consider `CN(C)c1ccc(/C=C/C(=O)c2ccc(-n3cc(CN4CCN(c5cc6c(cc5F)c(=O)c(C(=O)O)cn6C5CC5)CC4)nn3)cc2)cc1`, for which the growth was 28% (inactive).
On the same count and under the same terms, then `COc1cc2c(c(OC)c1OC)-c1ccc(OC)c(=O)cc1[C@@H](NC(=O)CCl)CC2`, with 4.97% (active).
The same measure, in the same setting: then `O=C(Nc1cccnc1Nc1ccc(F)cc1)c1cn(Cc2cccc(Oc3ccccc3)c2)nn1`, with 53.1% (inactive); and `COc1ccc(-c2ccc3cnc4sc(-c5ccc(OC)cc5)nc4c3n2)cc1`, with 100% (inactive).
In the case of `CN1CCN(c2ccc(NC(=O)c3cncnc3Nc3ccc(OCc4ccccn4)c(Cl)c3)cc2)CC1`, the growth was -14.8% (active).
